From PubChem BioAssay
Rows were chosen to be rich in hits. Some 5.4% of all compounds tested hit in one or more screens of this group.
ALR H2O2 inh = inhibitors of human sulfhydryl oxidase ALR; hit rate 3.8% among 290,000; inhibition, % (no concentration beside the values); P55789; purified ALR, DTT oxidation, H2O2 HRP-luminol luminescence;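 active means mean replicate inhibition above about 79%, with every replicate also reaching it, limit read from the data; inconclusive means only one of the two criteria met; inactive means mean below limit and not every replicate reaching it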
Target sequence (P55789 whole entry, looked up): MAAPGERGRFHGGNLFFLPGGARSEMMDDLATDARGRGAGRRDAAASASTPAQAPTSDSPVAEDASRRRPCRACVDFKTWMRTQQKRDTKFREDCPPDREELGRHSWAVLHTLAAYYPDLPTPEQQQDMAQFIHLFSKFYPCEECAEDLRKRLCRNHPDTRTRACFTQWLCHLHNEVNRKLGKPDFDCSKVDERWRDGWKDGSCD
PfM18AAP inh = PfM18AAP enzyme inhibition; hit rate 1.2% among 290,000; AID 1822; recombinant PfM18AAP, H-Glu-NHMec fluorogenic cleavage; inhibition, % at 7.35 µM;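 active means inhibition above the campaign mean inhibition over all tested compounds plus 3 SD, cut at about 28% in these data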
Exocytosis inh = lytic granule exocytosis inhibition; TALL-104 LAMP-1 surface exposure, flow cytometry; cells stimulated with thapsigargin and PMA; inhibition, % at 10 µM; hit rate 0.66% among 360,000; AID 651702;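 active means inhibition above about 55%, limit read from the data; inconclusive means no clear call, values can overlap the other calls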
JMJD2C inh = blocks human GASC-1 demethylase activity | Q9H3R0 | GST-JMJD2C(1-420) H3K9me3 demethylation, DELFIA europium | inhibition, % at 2.35 µM | hit rate 0.069% among 330,000;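 active means more than half of a compound's replicate wells show inhibition beyond 50%, single wells judged on their own value; inconclusive means some, but no more than half, of replicates pass 50% inhibition; inactive means no replicate passes 50% inhibition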;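 further: signal counts dimethyl H3K9 product captured on neutravidin plate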
SMARCA2 act = SMARCA2 function activation, primary screen; activation, % at 9.1 µM; hit rate 1% among 370,000; MG213 cells, MMTV-luciferase reporter, dexamethasone, overnight; in the data active means activation above about 7.8%
beta cell repl = inducers of beta-cell replication in MIN6 cells | proliferation, % at 10 µM | hit rate 0.29% among 330,000 | MIN6 cells proliferation, ATPlite luminescence, 48 h; cells starved in 0.2% serum; 100% = growth in 10% serum;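 active means compounds whose signal lies at least 3.5 SD above the mean of all wells on their plate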
Exocytosis CP01 = lytic granule exocytosis inhibition; shares compounds with Exocytosis inh; TALL-104 cells, LAMP-1 externalization, flow cytometry; stimulated with PMA plus thapsigargin; inhibition, % at 10 µM; hit rate 11% among 1,500; AID 651954; in the data active means inhibition above about 60%
Large screens that a line does not name were inactive (follow-up assays come after a bar, where shown).

COc1ccc(CC(=O)Nc2nc(-c3ccccc3)c(C(C)=O)s2)cc1OC	Exocytosis inh 78 | Exocytosis CP01 inactive
CCN(CC)c1ccc(/C=C(\C#N)c2ccccn2)cc1	none (no result: SMARCA2 act)
O=C(Nc1cccc(F)c1)OCCCN1CCC2(CCC(c3ccccc3)CC2)C1 (stereo unspecified)	none (no result: ALR H2O2 inh, PfM18AAP inh, Exocytosis inh, JMJD2C inh, beta cell repl)
Fc1ccc(C2=NOC(c3nnc(-c4ccccc4)o3)C2)cc1 (stereo unspecified)	none (no result: ALR H2O2 inh, PfM18AAP inh)
Cc1coc2c1c(C)cc1oc(=O)c(Cc3ccccc3)c(C)c12	Exocytosis inh 63 | Exocytosis CP01 inactive
CCc1cc2cc(C)ccc2nc1SCC(=O)NC1CCCC1	Exocytosis inh 92 | Exocytosis CP01 inactive
Cc1ccc(CNC(=O)C2CC(c3cccc(F)c3)=NO2)cc1 (stereo unspecified)	Exocytosis inh 72 (no result: PfM18AAP inh) | Exocytosis CP01 inactive
COc1ccc(-n2c(SCC(=O)Nc3ccc(S(=O)(=O)Nc4nccs4)cc3)nnc2-c2ccco2)cc1	none (no result: ALR H2O2 inh, PfM18AAP inh, Exocytosis inh, JMJD2C inh, beta cell repl)
Cc1cc(Br)cn2c(Cc3cccc(Cl)c3)c(-c3ccco3)nc12	Exocytosis inh 56 (no result: ALR H2O2 inh, PfM18AAP inh, JMJD2C inh, beta cell repl) | Exocytosis CP01 inactive
CCCN1CCN(CCCNC(=O)c2cc3c(s2)-c2c(C)cccc2OC3)CC1	Exocytosis inh 65 | Exocytosis CP01 inactive
N#CC1C(=O)c2ccccc2C1c1ccccc1 (stereo unspecified)	Exocytosis inh 64 (no result: ALR H2O2 inh, PfM18AAP inh, JMJD2C inh, beta cell repl) | Exocytosis CP01 inactive
O=C(CN1C(=O)S/C(=C\c2cccc(Cl)c2)C1=O)NC1C=CS(=O)(=O)C1 (stereo unspecified)	none
COC(=O)[C@]12C[C@H](CC(=O)N3CCN(C(=O)c4ccco4)CC3)C(=O)N(CCc3ccc(OC)c(OC)c3)C1=C[C@H](C1CCCC1)O[C@@H]2C	none (no result: ALR H2O2 inh, PfM18AAP inh, Exocytosis inh, JMJD2C inh, beta cell repl)
CCOc1ccc2nc(N(CCCN(C)C)C(=O)c3ccc(S(=O)(=O)N4CCc5ccccc5C4)cc3)sc2c1	Exocytosis inh 68 | Exocytosis CP01 84
c1ccc(CNc2c3ccccc3nc3ccccc23)cc1	Exocytosis inh 61 | Exocytosis CP01 inactive
C=CCN(C(=O)CCc1ccccc1OC)c1nc(-c2ccc(S(C)(=O)=O)cc2)cs1	Exocytosis inh 83 | Exocytosis CP01 inactive
CN1C(=O)NC(c2ccccc2)(C(F)(F)F)S/C1=C(/C#N)c1nnc(N2CCOCC2)n1-c1ccccc1 (stereo unspecified)	none
Cc1ccc(Nc2nc(NCc3ccco3)c3ccccc3n2)cc1	Exocytosis inh 69 | Exocytosis CP01 67
CCCCNC(=O)c1cc2c(=O)n(CC)c3ccccc3c2s1	Exocytosis inh 60 (no result: ALR H2O2 inh) | Exocytosis CP01 inactive
Cc1cccc(NC(=O)NNC(=O)c2cc3ccccc3cc2O)c1C	none
COc1ccccc1N(CC(=O)Nc1cccc(C(F)(F)F)c1)S(C)(=O)=O	Exocytosis inh 80 | Exocytosis CP01 inactive
COc1cc(CNC(C)c2ccccc2)cc(Br)c1OCc1ccccc1 (stereo unspecified)	Exocytosis inh 88 | Exocytosis CP01 inactive
O=c1c(-c2cnn(-c3ccccc3)c2)coc2cc(O)ccc12	none (no result: SMARCA2 act)
Cc1noc(C)c1S(=O)(=O)N(CC(=O)NC(C)c1ccccc1)c1ccc(C(C)C)cc1 (stereo unspecified)	Exocytosis inh 70, JMJD2C inh inconclusive | Exocytosis CP01 inactive
O=C(C(=O)N1CCC(CNC(=O)c2ccccc2F)CC1)c1cc2ccccc2o1	none (no result: ALR H2O2 inh, PfM18AAP inh, Exocytosis inh, JMJD2C inh, beta cell repl)
COc1cc(C=C2NC(=O)NC2=O)ccc1O	none (no result: ALR H2O2 inh, PfM18AAP inh, JMJD2C inh, beta cell repl)
COc1ccc2[nH]c3c(N4CCc5ccccc5C4)ncnc3c2c1	Exocytosis inh 99 | Exocytosis CP01 102
COc1ccc(OC)c(-c2csc(NC(=O)Cc3ccc(F)cc3)n2)c1	Exocytosis inh 97 | Exocytosis CP01 inactive
NC(=O)CNc1ncc(C(F)(F)F)cc1Cl	none
Cc1cc(SCC(=O)NC2CCCCC2)nc2ccccc12	Exocytosis inh 98 | Exocytosis CP01 inactive
C[C@@H]1CN([C@H](C)CO)C(=O)c2c(c3ccccc3n2C)-c2ccccc2CO[C@H]1CN(C)Cc1ccc(Oc2ccccc2)cc1	Exocytosis inh 56 (no result: ALR H2O2 inh, PfM18AAP inh, JMJD2C inh, beta cell repl) | Exocytosis CP01 inactive
OC1(c2cccc(C(F)(F)F)c2)CCN(c2ncnc3c2[nH]c2ccc(F)cc23)CC1	Exocytosis inh 96 (no result: ALR H2O2 inh, JMJD2C inh, beta cell repl) | Exocytosis CP01 68
O=C(O)Cn1c(=O)n(Cc2ccccc2)c2ccccc21	Exocytosis inh 58 | Exocytosis CP01 inactive
Cc1cc2c(c(=O)o1)[C@@]1(C(=O)N(C)c3cc(Br)ccc31)C1=C(CCCC1=O)O2	none (no result: ALR H2O2 inh, PfM18AAP inh, Exocytosis inh, JMJD2C inh, beta cell repl)
COC(=O)[C@]12C[C@H](CC(=O)NCC34CC5CC(CC(C5)C3)C4)C(=O)N(CCc3ccc(OC)c(OC)c3)C1=C[C@H](COCc1ccccc1)O[C@@H]2C	none (no result: ALR H2O2 inh, PfM18AAP inh, Exocytosis inh, JMJD2C inh, beta cell repl)
COc1ccc(OC)c(-c2csc(NC(=O)c3ccc(F)cc3)n2)c1	Exocytosis inh 80 | Exocytosis CP01 inactive
